Laboratory results reported in PubChem BioAssay (NCI).
Values joined by “and” are separate entries in the source; they are usually repeats but may differ in a detail not shown here. Equal entries are not always repeated. This is part of a sample that, as a whole, favours compounds with a hit. Of some 83,000 tested, about 20% had one in any assay.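 For each line, cells grew in 96-well plates with the test compound present at a single concentration for 48 hours.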 Unmarked numbers belong to inactive results. Active and inactive are the calls of the source. The calls were made as follows: active = growth percent below 10; inactive = the rest.

These molecules were tested on MDA-MB-468 breast (assay: NCI-60 one-dose screen, 48 h (100 = growth as untreated, 0 = no growth, -100 = all killed)). Conditions: 10 µM unless noted.

First: Cn1cc2c(c1)-c1c(sc3nc(-c4ccc(NC(=O)Nc5cc(C(C)(C)C)on5)cc4)cn13)CC2
Second: CNC(=O)c1cc(Oc2ccc3c(c2)sc2nc(-c4ccc(N)cc4)cn23)ccn1
The growth of the first is higher: 68.8% for the first, 40.6% for the second.

First: O=C(CCCCC1CCSS1)Nc1ncnc2n[nH]c(-c3ccc(Oc4ccccc4)cc3)c12 (stereo not drawn)
Second: CCCCCCC/C=N/NC(=O)c1ccc(-n2cc(-c3ccccc3)nn2)cc1
The growth of the first is higher: 95.9% for the first, 82.6% for the second.

Going from `CC(=O)OC(C)COc1ccc(-c2ccccc2)cc1` (stereo not drawn) to `FC(F)(F)c1nc2c(NCc3ccc(-c4ccccc4)cc3)cccc2[nH]1`, the growth falls from 98.4% to 70.2%.

First: O=C(O)/C=C/c1cn(-c2ccccc2)nc1-c1ccc(F)cc1
Second: O=C(/C=C/c1cn(-c2ccccc2)nc1-c1cccc(Nc2ccnc3cc(Cl)ccc23)c1)c1ccc2c(c1)OCO2
The growth of the first is higher: 104% for the first, 68.2% for the second.

Going from `O=S=Nc1ccc([N+](=O)[O-])cc1` to `CC(=O)C[n+]1ccc(C)cc1Sc1ccccc1C`, the growth falls from 103% to 82%.

Compared with `CCOC(=O)C1CCc2c(ccc3ccccc23)N1CCC#N` (stereo not drawn), `O=C(Nc1ccc2c(ccn2Cc2ccccn2)c1)c1ccnnc1` is higher in growth: 73.6% for the first, 89.7% for the second.

First: COc1ccc(C(=O)CSc2nc(-c3cc(OC)ccc3OC)cc(-c3ccc(OC)cc3)c2C#N)cc1
Second: COc1ccc(-c2cc(C(=O)N3N=C(c4ccc(N)cc4)CC3c3ccc(Cl)cc3)c3cc(OC)ccc3n2)cc1 (stereo not drawn)
The growth of the first is higher: 105% for the first, 95.8% for the second.

First: COc1cc2oc(-c3cccc(C(=O)Nc4ccc(Cl)cc4)c3)cc(=O)c2c(OC)c1OC
Second: COc1cc(-c2nn(C(C)(C)C)cc2-c2ccnc(NCCCNS(=O)(=O)c3ccccc3)n2)ccc1Cl
The growth of the first is lower: 43.6% for the first, 67.3% for the second.

First: O=C(/C=C/c1cccc(Cl)c1)c1cccc(OCCCCOc2cccc(C(=O)/C=C/c3cccc(Cl)c3)c2)c1
Second: CC(=O)c1ccc(NC(=O)COc2ccc(C3SCC(=O)N3c3ccc(Br)cc3)cc2)cc1 (stereo not drawn)
The growth of the first is higher: 99.2% for the first, 92% for the second.

Compared with `OB(O)c1cccc(-c2nc3ccc4[nH]ncc4c3c3c2CCCC3)c1F`, `NS(=O)(=O)c1ccc(-n2ncc(NC(=O)Nc3ccc(S(=O)(=O)Nc4nccs4)cc3)c2-c2ccccc2)cc1` is higher in growth: 55.3% for the first, 102% for the second.

In the case of `Cn1c(SCC(=O)c2ccco2)nc2ccccc2c1=O`, the growth is reported as 5.9% (active).
`C#CC(=O)Nc1cccc2c1cc(C)n2-c1nc2c(c(NCc3ccccc3)n1)CCCC2` was tested, and the growth was -63.3% (active).
In the case of `O=C(Cn1c2c(c3ccccc31)CCCC2)Nc1ccc(-c2nc3ccccc3s2)cc1`, the growth is reported as -19.5% (active).
`Cc1cc(C)cc(Nc2nccc(-c3c(-c4ccc(F)cc4)ncn3C3CCNCC3)n2)c1` was tested, and the growth was -29.9% (active).
`COc1cc(NC2CCCCC2O)c2nc(-c3ccc(Cl)cc3)ccc2c1` (stereo not drawn) was tested, and the growth was 98.6% and 62.5%.
With `Fc1cccc(Cl)c1/C=N/Nc1nc(N/N=C/c2c(F)cccc2Cl)nc(N2CCCCC2)n1` the growth was -14.2% (active).
For `Cc1nc2sc(C(=O)Nc3cccc4c3OCCO4)c(N)c2cc1C(C)O` (stereo not drawn), the growth was 3.42% (active).
With `COc1ccc(C2C3=C(COC3=O)N(CCO)c3cc4c(cc32)OCO4)cc1OC` (stereo not drawn) the growth was 8.1% (active).
